Where “and” joins values, the source holds several entries; their conditions need not be identical. Identical values can stand only once.
Each compound was assayed on HT29 RNF43 G659fs (RNF43 659mut, CRISPR-edited) (assay: cell viability activity relative to DMSO (negative = inhibition); higher = more viable cells (less growth inhibition)). Details: 5 µM; 96 h.
Protocol: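 Broad Repurposing Library primary screen at a single dose of 5 uM. HT29 sg-Ctrl and HT29 RNF43 G659fs CRISPR-edited isogenic cells were seeded at 2500 cells/well in 384-well plates in duplicate and treated for 96 h. Viability was read by CellTiter-Glo and reported as % activity relative to DMSO, with MG132 as the positive control (negative = growth inhibition).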

Row | SMILES | cell viability activity
1 | CCN(CC)CCOc1ccc(C(=C(Cl)c2ccccc2)c2ccccc2)cc1 | -98.4%
2 | CC(C)[C@](O)(c1ccc2cc(OC(F)F)c(OC(F)F)cc2c1)c1c[nH]nn1 | -54.8%
3 | CC(C)C[C@H](NC(=O)[C@H](CCc1ccccc1)NC(=O)CN1CCOCC1)C(=O)N[C@@H](Cc1ccccc1)C(=O)N[C@@H](CC(C)C)C(=O)[C@@]1(C)CO1 | -97.1%
4 | Cc1ccc([N+](=O)[O-])cc1S(=O)(=O)N(C)/N=C/c1cnc2ccc(Br)cn12 | -88.7%
5 | CCCS(=O)(=O)Nc1ccc(F)c(C(=O)c2c[nH]c3ncc(Cl)cc23)c1F | -46.8%
6 | Cn1cnc2c(F)c(Nc3ccc(Br)cc3Cl)c(C(=O)NOCCO)cc21 | -71.6%
7 | Nc1ccc2cc3ccc(N)cc3nc2c1 | -64.5%
8 | Cc1[nH]nc2ccc(-c3cncc(OC[C@@H](N)Cc4ccccc4)c3)cc12 | -89.5%
9 | CON(C)C(=O)N1N=C(c2cc(F)ccc2F)S[C@@]1(CCCN)c1ccccc1 | -73.8%
10 | Cc1nc(Nc2ncc(C(=O)Nc3c(C)cccc3Cl)s2)cc(N2CCN(CCO)CC2)n1 | -65.9%
11 | O=C1NC(=O)[C@@H](c2cn3c4c(cccc24)CCC3)[C@@H]1c1c[nH]c2ccccc12 | -50.8%
12 | CCC[C@H](NC(=O)/C(C#N)=C/c1cccc(Br)n1)c1ccccc1 | -95.3%
13 | COc1cccc2c1C(=O)c1c(O)c3c(c(O)c1C2=O)C[C@@](O)(C(=O)CO)C[C@@H]3O[C@H]1C[C@H](N)[C@H](O)[C@H](C)O1 | -94% and -83.9%
14 | CN(Cc1cnc2nc(N)nc(N)c2n1)c1ccc(C(=O)N[C@@H](CCC(=O)O)C(=O)O)cc1 | -67.9%
15 | COC(=O)Nc1nc2cc(C(=O)c3ccc(F)cc3)ccc2[nH]1 | -46.6%
16 | COc1ccc2[nH]c(C(=O)c3ccccc3)cc2c1 | -61.7%
17 | CCOc1cc2ncc(C#N)c(Nc3ccc(OCc4cccc(F)c4)c(Cl)c3)c2cc1NC(=O)/C=C/CN(C)C | -30.8%
18 | CCCCc1oc2ccc(NS(C)(=O)=O)cc2c1C(=O)c1ccc(OCCCN(CCCC)CCCC)cc1 | -96.2%
19 | COc1ccc(-c2ccc3c(N4CCOC[C@@H]4C)nc(N4CCOC[C@@H]4C)nc3n2)cc1CO | -71.9%

Row | SMILES | cell viability activity
20 | C#Cc1cccc(Nc2ncnc3cc(OC)c(OCCCCCCC(=O)NO)cc23)c1 | -90.3%
21 | Cc1cnc(Nc2ccc(F)cc2Cl)nc1-c1c[nH]c(C(=O)N[C@H](CO)c2cccc(Cl)c2)c1 | -73.7%
22 | CCCCC/N=c1\ccn(Cc2ccccc2)c2ccccc12 | -62.5%
23 | Cc1nnc(C[C@@H]2C=C(c3ccc(Cl)cc3)c3ccccc3-n3c(C)nnc32)o1 | -63.5%
24 | O=C(/C=C\n1cnc(-c2cc(C(F)(F)F)cc(C(F)(F)F)c2)n1)NNc1cnccn1 | -73.9%
25 | CN(C)Cc1c(C(=O)NCCOc2ccc(C(=O)NO)cc2)oc2ccccc12 | -94.9%
26 | O=C(NC[C@H](O)CO)c1ccncc1Nc1ccc(I)cc1F | -83.4%
27 | CC(C)(C)CC(C)(C)c1ccc(OCCOCC[N+](C)(C)Cc2ccccc2)cc1 | -98.5%
28 | CCn1cc(-c2ccnc3[nH]c(-c4cccc(CN(C)C)c4)cc23)c(-c2ccc(NC(=O)N(C)C)cc2)n1 | -84.6%
29 | COC(=O)c1ccccc1-c1c2ccc(=N)cc-2oc2cc(N)ccc12 | -44.3%
30 | CNc1ncc2cc(-c3cc(NC(=O)NCCC(C)(C)C)c(F)cc3C)c(C)nc2n1 | -69%
31 | C[C@@H](CN1CC(=O)NC(=O)C1)N1CC(=O)NC(=O)C1 | -48.1%
32 | CC(C)N(C[C@H]1O[C@@H](n2cnc3c(N)ncnc32)[C@H](O)[C@@H]1O)[C@H]1C[C@@H](CCc2nc3cc(C(C)(C)C)ccc3[nH]2)C1 | -24.1%
33 | CC1=NN(c2ccc(C(=O)O)cc2)C(=O)/C1=C\c1ccc(-c2cc(C)c(C)cc2[N+](=O)[O-])o1 | -62.3%
34 | c1cc(Nc2cc(C3CC3)[nH]n2)nc(Nc2ccc3nc[nH]c3c2)n1 | -29.4%
35 | CN1CCc2c(c3ccccc3n2Cc2ccccc2)C1 | -59.2%
36 | OC1(c2ccc(Cl)c(C(F)(F)F)c2)CCN(CCCC(c2ccc(F)cc2)c2ccc(F)cc2)CC1 | -83%
37 | O=C1/C(=C/c2ccccc2)C(NC2CCCCC2)c2ccccc21 (configuration not stated) | -91.7%

— the supplement of paper PMC9177965
